From PubChem BioAssay AID933 (National Center for Advancing Translational Sciences (NCATS), 2007)
Results filed as inconclusive are left out. Entries that show only a call come without a potency. Unmarked numbers belong to inactive results. The source made the active and inactive calls. Calls follow the shape of the dose curve; as a rule, active = well fitted activation curve with a large enough effect in the signal ratio, with a control signal flat; inconclusive = small, poorly fitted or top-dose-only effect, or a change in a side signal; inactive = flat fitted curve, though single readings scatter; the % refers to the signal ratio.

Target: Thyrotropin receptor (Homo sapiens) (UniProt P16473)
Assay: Secondary Concentration-Response Assay for Agonists of the Thyroid Stimulating Hormone Receptor: HTRF Activity Detection;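 as to activation: HEK 293 cells stably expressing human TSHR with RO 20-1724 phosphodiesterase inhibitor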
Method in brief: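 Orthogonal confirmation in a separate TSHR-transfected HEK 293 line: cells in medium with 10 % FCS and 100 uM RO 20-1724 got compound for 30 min at room temperature. cAMP was measured by HTRF (d2-cAMP/anti-cAMP antibody), 615/660 nm emission.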
Potency is read from the fitted curve at half-maximal effect.

Chain of Thyrotropin receptor (Homo sapiens) (P16473 whole entry, looked up): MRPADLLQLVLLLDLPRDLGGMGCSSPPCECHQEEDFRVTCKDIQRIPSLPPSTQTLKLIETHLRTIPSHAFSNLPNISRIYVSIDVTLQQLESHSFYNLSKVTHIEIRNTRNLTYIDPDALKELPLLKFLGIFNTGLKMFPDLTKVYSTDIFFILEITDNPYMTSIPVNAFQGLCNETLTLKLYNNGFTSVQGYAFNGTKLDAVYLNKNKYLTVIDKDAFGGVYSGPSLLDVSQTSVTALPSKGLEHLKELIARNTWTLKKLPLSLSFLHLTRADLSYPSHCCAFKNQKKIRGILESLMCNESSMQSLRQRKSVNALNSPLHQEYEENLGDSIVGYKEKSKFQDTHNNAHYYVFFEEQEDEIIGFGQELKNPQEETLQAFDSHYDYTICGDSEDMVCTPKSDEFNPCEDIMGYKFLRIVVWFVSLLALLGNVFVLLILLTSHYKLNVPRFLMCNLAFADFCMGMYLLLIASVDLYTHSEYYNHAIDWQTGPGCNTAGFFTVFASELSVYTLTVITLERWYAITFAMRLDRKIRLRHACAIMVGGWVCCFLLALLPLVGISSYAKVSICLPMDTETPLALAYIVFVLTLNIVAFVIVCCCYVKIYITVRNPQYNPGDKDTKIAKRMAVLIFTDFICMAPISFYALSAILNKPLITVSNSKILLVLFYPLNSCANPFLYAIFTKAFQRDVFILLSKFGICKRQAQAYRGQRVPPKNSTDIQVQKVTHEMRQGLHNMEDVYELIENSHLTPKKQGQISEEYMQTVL

| Structure (SMILES) | activation | Potency |
| --- | --- | --- |
| CCOc1cc(C(=O)N(C)c2ccccc2)cc(OCC)c1OCC | 1.28% [at 0.00035 µM] | – |
| COc1ccc(/C=C2/C(=O)NC(=O)N(Cc3ccco3)C2=O)cc1COc1ccc(NC(C)=O)cc1 | – | inactive |
| COc1cccc2cc(C(=O)N(Cc3cccs3)Cc3cccs3)c(=O)oc12 | – | inactive |
| COc1ccc2c(c1OC)C(=O)N1c3ccccc3C(=O)N(c3ccccc3)C21 (stereo not given) | – | inactive |
| CCSCCOC(=O)C1=C(C)N(C)C(=O)NC1c1cc(OC)ccc1OC (stereo not given) | 1.56% [at 0.00035 µM] | – |
| COc1ccc(C2Nc3ccccc3C(=O)N2c2ccc(Cl)cc2)cc1Cn1cc([N+](=O)[O-])cn1 (stereo not given) | – | inactive |
| COc1ccc(C2Nc3ccccc3C(=O)N2Cc2cccc(-c3ccccc3)c2)cc1COc1ccc(NC(C)=O)cc1 (stereo not given) | – | 2.24 µM (active) |
| COc1ccc(C2Nc3ccccc3C(=O)N2Cc2ccccc2)cc1COc1ccccn1 (stereo not given) | – | inactive |
| COc1ccc(C2Nc3ccc(Cl)cc3C(=O)N2Cc2ccccc2)cc1COc1ccc(NC(C)=O)cc1 (stereo not given) | – | 14.1 µM (active) |
| COc1ccc2c(c1OC)C(=O)N1c3ccccc3C(=O)N(c3ccccc3F)C21 (stereo not given) | – | inactive |
| COc1ccc(C2Nc3ccc(NC(=O)COC(C)=O)cc3C(=O)N2Cc2ccccc2)cc1COc1ccc(NC(C)=O)cc1 (stereo not given) | – | 8.91 µM (active) |
| COc1ccc(C(=O)N(Cc2ccccc2)Cc2ccco2)c(O)c1 | – | 15.8 µM (active) |
| CCCN1C(=O)c2ccccc2NC1c1cc(OC)c(OC)c(OC)c1 (stereo not given) | – | inactive |
| COc1cc(OC)cc(-c2nnc(SCC(=O)N(C(C)C)C(C)C)o2)c1 | 0.0275% [at 0.00035 µM] | – |
| O=C(CN(c1ccc2c(c1)OCCO2)S(=O)(=O)c1ccccc1)NCc1ccco1 | -0.333% [at 0.00035 µM] | – |
| O=C1c2ccccc2N2C(=O)c3ccccc3C2N1Cc1ccco1 (stereo not given) | – | inactive |
| CCCC(=O)C1=C(SCC)CC(C)(C)C(C(=O)OC)C1=O (stereo not given) | 0.0277% [at 0.00035 µM] | – |
| COc1ccc(C2Nc3ccccc3C(=O)N2c2ccc(C)cc2)cc1Cn1cc([N+](=O)[O-])cn1 (stereo not given) | – | inactive |

| Structure (SMILES) | activation | Potency |
| --- | --- | --- |
| COc1ccc(C(=O)N(Cc2ccco2)Cc2cccs2)cc1 | – | inactive |
| O=C1CC(c2ccco2)CC2=C1C(c1cccnc1)n1nc(C(F)(F)F)nc1N2 (stereo not given) | – | inactive |
| COc1ccc(C2Nc3ccccc3C(=O)N2c2ccc(Cl)cc2)cc1COc1ccc(NC(C)=O)cc1 (stereo not given) | – | inactive |
| COc1cccc(OCc2cc(C3Nc4ccccc4C(=O)N3Cc3ccco3)ccc2OC)c1 (stereo not given) | – | inactive |
| COc1ccc(CN2C(=O)N(c3ccccc3)C(=O)C2c2ccccc2)cc1COc1ccc(NC(C)=O)cc1 (stereo not given) | – | inactive |
| CC(=O)Nc1cccc(OCc2cccc(C3Nc4ccccc4C(=O)N3Cc3ccco3)c2)c1 (stereo not given) | – | inactive |
| COc1ccc(C2Nc3ccccc3C(=O)N2c2ccc(F)cc2)cc1COc1ccc(NC(C)=O)cc1 (stereo not given) | – | inactive |
| O=C1c2ccccc2NC(c2ccccc2OCc2ccccc2)N1Cc1ccco1 (stereo not given) | – | inactive |
| COC(=O)COc1ccc(Cl)cc1C1Nc2ccccc2C(=O)N1c1ccc(OC)cc1 (stereo not given) | – | inactive |
| CN1C(=O)c2ccccc2N(C)C1c1ccc2c(c1)OCO2 (stereo not given) | – | inactive |
| COc1ccc(C2Nc3ccccc3C(=O)N2Cc2ccccc2)cc1COc1cccc(Cl)c1 (stereo not given) | – | inactive |
| O=C(COC(=O)C12CC3CC(CC(Cl)(C3)C1)C2)NCc1ccco1 | – | 14.1 µM (active) |
| Oc1ccccc1Cn1c(-c2ccccc2O)nc2ccccc21 | -0.344% [at 0.00035 µM] | – |
| COc1ccc(C2Nc3ccccc3C(=O)N2Cc2ccccc2)cc1COc1cccc(C(F)(F)F)c1 (stereo not given) | – | inactive |
| CCOC(=O)c1ccc(NC(=O)c2ccc(CN3CCOCC3)cc2)cc1 | 0.768% [at 0.00035 µM] | – |
| CSc1nc(NC(C)(C)C)nc(Oc2ccc(=O)[nH]n2)n1 | -0.106% [at 0.00035 µM] | – |
| COc1ccc(C2Nc3ccccc3C(=O)N2Cc2ccco2)cc1COc1cccc(NC(C)=O)c1 (stereo not given) | – | inactive |
